Compound activity as filed in PubChem BioAssay.
sEH inhibitor: blocks human soluble epoxide hydrolase activity; P34913; inhibition, % at 2 µM; AID 707; recombinant human sEH enzymatic activity assay; 91,000 tested, 0.34% active; in the data active = inhibition above about 80%
Smad3 inh: inhibitors of human Smad3 transcription factor binding. P84022. TR-FRET Smad3/Dy647-FoxH1 peptide binding, europium anti-His. inhibition, % at 25 µM. 88,000 tested, 0.29% active;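 active = compounds that reduce the energy-transfer binding signal between the protein and its labelled peptide by more than half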;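 also: 0% = Smad3 plus labelled peptide maximal FRET and 100% = peptide-only background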
Target sequence (P84022 whole entry, looked up): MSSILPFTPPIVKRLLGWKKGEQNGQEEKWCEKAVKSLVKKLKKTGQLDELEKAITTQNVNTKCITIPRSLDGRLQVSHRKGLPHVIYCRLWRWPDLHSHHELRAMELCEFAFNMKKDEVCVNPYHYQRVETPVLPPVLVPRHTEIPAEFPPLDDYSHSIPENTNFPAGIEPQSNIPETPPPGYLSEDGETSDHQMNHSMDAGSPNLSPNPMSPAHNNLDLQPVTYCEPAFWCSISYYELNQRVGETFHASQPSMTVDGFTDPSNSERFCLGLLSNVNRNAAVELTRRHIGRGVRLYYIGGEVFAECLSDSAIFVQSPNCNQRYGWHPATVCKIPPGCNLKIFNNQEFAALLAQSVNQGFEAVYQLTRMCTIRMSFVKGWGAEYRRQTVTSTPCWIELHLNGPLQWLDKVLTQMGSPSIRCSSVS
sEH activator: activators of human soluble epoxide hydrolase; purified human sEH enzymatic activity, activator screen; activation, % at 2 µM; 91,000 tested, 0.04% active; AID 717; in the data active = activation above about 37%
* hit, by the source's call; . = not tested or not shown; [ ] = remark or other dose. Most compounds without a hit are left out; they make up all but 0.45% or so of the library.

SMILES	sEH inhibitor	Smad3 inh	sEH activator
COCCNC(=O)CN1CCC(NC(=O)Nc2ccccc2)CC1	22	-7	-23
NNC(=O)c1cnn(Cc2ccccc2)c1N	87*	7	-86
COc1ccc2c(Cc3c4ccccc4cc4ccccc34)cncc2c1O	.	22	.
O=C1/C(=C\c2ccccc2)[C@@H](NC2CCCCC2)c2ccccc21	.	25	.
O=S(=O)(Nc1ccccn1)c1ccc(Cl)cc1	.	-2	.
Cc1cccc(Cl)c1NC[C@H](O)CN1CCN(C)CC1	.	0	.
C[C@H](CC(=O)O)C(C(=O)O)C(=O)O	.	-3	.
O=S(=O)(O)c1ccc(NN(c2c(O)ccc3ccccc23)S(=O)(=O)O)cc1	.	99*	.
CC(C)C1=C[C@@]23CC[C@@H]4[C@](C)(CCC[C@@]4(C)C(=O)O)[C@@H]2C[C@@H]1[C@H](C(=O)O)[C@@H]3C(=O)O	.	87*	.
O=C(O)[C@H]1CCCN1Cc1cc2ccccc2c2ccccc12	.	0	.
Nc1ccc(S(=O)(=O)c2ccc(NC(=O)c3cccnc3)cc2)cc1	.	57*	.
CC(C)[C@H](NC(=O)NC1CCCC1)C(=O)O	-20	18	19
CCc1c(C)nc2ncnn2c1N1CCC(C(=O)Nc2ccc(C)cc2)CC1	83*	-10	-83
O=C(O)c1ccc(C(=O)O)c(C(=O)O)c1.[NH-][C@@H]1CCCC[C@H]1[NH-].[Pt]	.	28	.
Cc1ccc(C(=N)c2ccccc2Cc2cccc3ccccc23)c2ccccc12	.	46	.
CC1(C)O[C@@H]2O[C@H]([C@@H]3COC(C)(C)O3)[C@H](N)[C@@H]2O1	.	10	.
CC(C)c1nnc(NC(=O)CCC(=O)NCC2CCCO2)s1 (stereo not drawn)	11	-1	-8
CC1=C/C(=N\O)[C@H]([C@@H]2C=C(C)CC(C)(C)[C@H]2O)C(C)(C)C1	.	-7	.
[N-]=[N+]=N[C@@H]1[C@@H](O)[C@H](CO)O[C@@H]1n1cnc2c(N)ncnc21	.	8	.
COCCCNC(=O)c1ccc2c(=O)n(Cc3ccc4c(c3)OCO4)c(=S)[nH]c2c1	57	6	-56
O=C(O)c1ccccc1/C=N/N=C1c2ccccc2-c2ccccc21	.	62*	.
Cc1cc2sc(C(=O)O)c(C)c2s1	-5	54*[fluorescence artefact?]	5
CO[C@@H]1/C=C\O[C@]2(C)Oc3c(C)c(O)c4c(O)c(c(CN(C)C)c(O)c4c3C2=O)NC(=O)C(C)=C/C=C\[C@@H](C)[C@@H](O)[C@H](C)[C@@H](O)[C@H](C)[C@H](OC(C)=O)[C@@H]1C	.	5	.
N/C(CC/C(N)=N\O)=N\O	.	-12	.
O=C(NC1CC2CCC(C1)N2C(=O)NC1CCCCC1)NC12CC3CC(CC(C3)C1)C2 (stereo not drawn)	.	-7	.
SMILES	sEH inhibitor	Smad3 inh	sEH activator
O=C(O)CN(CCN(CC(=O)O)CC(=O)O)CC(=O)O.[Mn+2]	.	9	.
C/C(N[O-])=C(\C)[N+]([O-])=[Rh][Cl].CC(=N\[O-])/C(C)=N/[O-].NC(N)=[SH+]	.	-2	.
Nc1ncnc2c1ncn2[C@H]1O[C@@H](CO)[C@H](O)[C@H]1N	.	-12	.
C[C@@](N)(/C=C/c1ccccc1)C(=O)O	.	-12	.
CC(C)(C)c1ccc(O)c(CN(Cc2cc(C(C)(C)C)ccc2O)c2ccccc2)c1	.	43	.
OC(COc1ccc(C2C=CCC2)cc1)CN1CCCCC1 (stereo not drawn)	0	67*	0
O=C(O)/C=C/C(=O)Nc1ccccn1	.	1	.
CC(C)[C@]1(Cl)CC[C@H]2[C@]3(C)CCC[C@@](C)(C(=O)O)[C@H]3C[C@@H](Cl)[C@]2(Cl)[C@H]1Cl	.	37	.
O=C(Nc1ccc(N2CCN(C(=O)c3ccco3)CC2)c(Cl)c1)c1cccs1	35	11	-31
C[C@@H]1O[C@H](O)[C@@H](O)[C@H](O)[C@H]1O	.	10	.
C[N@@+]1(CC[N@+]2(C)CCC[C@@H]2c2cccnc2)CCC[C@@H]1c1cccnc1	.	91*	.
Cn1c(=O)cc(SCC(=O)NCC2CCCO2)c2ccc(Cl)cc21 (stereo not drawn)	-3	50*[fluorescence artefact?]	1
NCCNC(=S)S	.	57*	.
Cc1cc2cc(CNC(=O)NC3CCCCC3)ccc2[nH]1	90*	5	-90
C[C@]1(c2ccccc2)O[C@@H]2C[C@H]3[C@@H]4CCC5=CC(=O)C=C[C@@]5(C)[C@@]4(F)[C@H](O)C[C@]3(C)[C@]2(C(=O)CO)O1	.	4	.
CC(=O)[C@@H](C)CCO[C@]1(C)OCC[C@@H]1C	.	-5	.
CCOC(=O)c1c2c(n(C)c1C)C(=O)C(=O)c1ccc(Br)cc1-2	-11	68*[fluorescence artefact?]	14
O=C(NCc1cccs1)C1CCC(CNS(=O)(=O)c2cccc3nsnc23)CC1 (stereo not drawn)	74	0	-75
COc1cccc2c1C(=N)c1c(O)c3c(c(O)c1C2=O)C[C@](O)(C(C)=O)C[C@@H]3O[C@@H]1C[C@H](N)[C@@H](O)[C@H](C)O1	.	9	.
COC(=O)[C@H]1[C@@H]2C[C@H]3c4[nH]c5ccccc5c4CCN3C[C@H]2CC[C@@H]1OS(=O)(=O)O	.	20	.
O=C(N/N=C/c1cccc(O)c1)c1ccncc1	.	-1	.
CCc1nc2ccccc2c(C(=O)OCC(=O)Nc2cccc(S(=O)(=O)N3CCOCC3)c2)c1C	19	89*	-17
